Only some compounds are listed: those with a hit (about 7.5% of all), similar ones and a draw of the others.
B2AR arrestin: recruits beta-arrestin to the human beta2-adrenergic receptor. Potency, µM (titrated, usually from 46.1 µM), inactives show at the highest dose activation, hits mostly activators. beta-arrestin recruitment to beta2AR, cell-based reporter. actives 0.02% (n = 330,000). P07550;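 also: potency is read from the fitted curve at half-maximal effect; 0% = DMSO controls and full agonism = EC100 isoproterenol or metaproterenol; nearly all actives have a fitted effect of over 65% in size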
TSHR antagonist: blocks TSH signaling through the human TSH receptor; activity change, negative = inhibition, % at 11.5 µM; AID 504810; TSHR-expressing cells, TSH-stimulated cAMP HTRF, 2 h; stronger effect = lower value; P16473; actives 0.2% (n = 330,000);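 active = activity change below a set negative limit, meaning inhibition stronger than a set level, cut at about -70% in these data; inconclusive = activity change between two set negative limits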
Target sequence (P16473 whole entry, looked up): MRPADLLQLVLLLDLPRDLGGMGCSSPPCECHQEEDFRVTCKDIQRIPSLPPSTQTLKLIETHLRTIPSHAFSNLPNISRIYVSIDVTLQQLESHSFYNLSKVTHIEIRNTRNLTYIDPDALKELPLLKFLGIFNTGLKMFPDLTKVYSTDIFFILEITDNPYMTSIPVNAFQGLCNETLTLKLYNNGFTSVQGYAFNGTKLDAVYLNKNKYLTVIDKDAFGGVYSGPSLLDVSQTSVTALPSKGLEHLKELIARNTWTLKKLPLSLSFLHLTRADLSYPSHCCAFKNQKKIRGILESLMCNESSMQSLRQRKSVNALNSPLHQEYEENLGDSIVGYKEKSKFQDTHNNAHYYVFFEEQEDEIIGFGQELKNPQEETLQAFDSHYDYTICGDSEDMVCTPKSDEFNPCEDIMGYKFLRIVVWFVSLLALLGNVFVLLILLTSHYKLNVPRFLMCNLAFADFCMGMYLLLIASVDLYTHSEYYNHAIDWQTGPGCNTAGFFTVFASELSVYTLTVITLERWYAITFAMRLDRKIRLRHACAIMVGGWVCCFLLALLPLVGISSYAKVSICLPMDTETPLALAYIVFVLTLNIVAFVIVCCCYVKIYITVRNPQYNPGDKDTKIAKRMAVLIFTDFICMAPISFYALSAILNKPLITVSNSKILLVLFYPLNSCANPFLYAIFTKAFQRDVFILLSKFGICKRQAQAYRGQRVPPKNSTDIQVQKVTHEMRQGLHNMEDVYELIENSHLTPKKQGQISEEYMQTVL
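TSHR-expressing cells, 200/well, pre-treated with compound, then stimulated with EC80 TSH (4nM final) for 2 hours at 37 deg C. cAMP measured by competitive HTRF: anti-cAMP cryptate antibody in lysis buffer plus cAMP-d2, read after 30 minutes at room temperature.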
ELG1 DNA repair: ELG1-dependent DNA repair inhibition | HEK293T ELG1-luciferase reporter, luminescence, 16 h; DNA damage induced by 5-fluorouridine | Potency, µM (series often up to 46.1 µM), for the others: at the highest dose activity change, negative = inhibition, hits mostly inhibitors | actives 2.3% (n = 330,000) | AID 504467; also: potency is read from the fitted curve at half-maximal effect; nearly all actives have a fitted effect of over 55% in size
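DMSO vehicle served as the neutral condition. Each well held 2,000 cells given 5-fluorouridine plus compound; after 16 hr at 37 °C/5% CO2, ONE-Glo was added and luciferase measured 30 min later.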
VP16 counter: Gal4-VP16 reporter inhibition counter-screen; actives 3.5% (n = 310,000); Drosophila S2 Gal4-VP16 UAS-luciferase, luminescence, 20 h; Potency, µM (doses to about 53.6 µM), inactives show at the top dose activity, negative = inhibition, usual class: inhibitors; AID 2546;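 also: Gal4-VP16 expression switched on by copper sulfate through the metallothionein promoter; potency is read from the fitted curve at half-maximal effect; nearly all actives have a fitted effect of over 50% in size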
RORg inh: inhibitors of mouse ROR gamma transcriptional activity | Potency, µM (top dose mostly 53.6 µM), inactives show top-dose activity change, negative = inhibition, hits mostly inhibitors | Drosophila S2 Gal4-RORgamma UAS-luciferase reporter, 20 h | P51450 | actives 5.4% (n = 310,000); also: potency is read from the fitted curve at half-maximal effect; nearly all actives have a fitted effect of over 60% in size
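Drosophila S2 cells stably expressing Gal4-DBD/mouse RORγ fusion under metallothionein promoter plus UAS-luciferase; compound 1 h, then 700 uM CuSO4 induction for 20 h at ambient temperature; inhibition read as reduced luminescence.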
* = called active by the depositor; ? = inconclusive; nt = no result shown; [ ] = another dose, or the depositor's remark. Unless noted, calls follow the shape of the dose curve; as a rule, active = well fitted curve in the direction sought with a large enough effect; inconclusive = small, poorly fitted or top-dose-only effect, or another doubt; inactive = no such curve, though single readings can be large; an effect the other way counts as inactive or inconclusive. Unless noted, % is scaled to controls: 0 for no effect and ±100 for the full control effect.

SMILES	B2AR arrestin	TSHR antagonist	ELG1 DNA repair	VP16 counter	RORg inh
CC(C)=CCC/C(C)=C/CO/N=C1/C[C@@H](O)[C@@H](O)[C@@H]2[C@@H]3C(=O)N(C4CCCCC4)C(=O)[C@H]3CC[C@H]12	nt	nt	nt	-0.8%[10 µM]	-11.4%[10 µM]
Cc1c(NC(=O)/C(C#N)=C/c2ccc(-c3ccc(Cl)cc3)o2)c(=O)n(-c2ccccc2)n1C	10.8%	-6.4	16.4µM*	?	?
Cc1ccc(Nc2nc(N)nc(CN3CCN(c4ccccc4F)CC3)n2)cc1	-0.9%	-14.0	?	-3.8%	11.2µM*
O=C(Oc1ccccc1)C1O[C@@H]1c1ccccc1 (some centres undefined)	nt	nt	nt	-7.9%	-23.3%
C=C(CO)C1Cc2c(ccc3c(=O)c4c(oc23)COc2cc(OC)c(OC)cc2-4)O1 (centres undefined)	nt	nt	nt	-14.0%	-4.2%
Cc1cccnc1NC(=O)c1ccc(Cl)c(S(=O)(=O)N2CCCCCC2)c1	5.8%	-42.2	?	?	3.98µM*
CCN(CC)C(=O)[C@H]1C[C@H](CC(=O)NCc2ccc(OC)c(OC)c2)C(=O)N2CCc3c([nH]c4cc(-c5ccco5)ccc34)[C@]12C	0.5%	5.4	23.1µM*	nt	nt
Cc1nnc2sc(-c3ccc(NC(=O)CSc4ccc(Cl)cc4)cc3)nn12	0.0%	-12.3	-19.9%	-26.0%	-2.9%
CC(C)N(C(=O)NC(=O)Nc1ccccn1)S(C)(=O)=O	-0.5%	-2.4	?	0.2%	-2.7%[10 µM]
O=C(Nc1nnc(-c2ccc(Cl)cc2)o1)C1=COCCO1	-0.1%	11.8	?	1.78µM*	2.51µM*
Cc1cc2oc(=O)cc(-c3ccccc3)c2c(C)c1-c1ccoc1	nt	nt	nt	-2.8%	-10.4%
CCCC[C@@H](NC(=O)[C@@H](Cc1cn(C(=O)OC)c2ccccc12)NC(=O)[C@H](CC(C)(C)C)NC(=O)N1[C@H](C)CCC[C@@H]1C)C(=O)O	nt	nt	nt	8.3%	-0.9%
CCC(C(=O)Nc1ccon1)c1ccccc1 (centres undefined)	0.0%	38.0	2.6%	7.1%	12.6%
Nc1nc(CN2CCN(C(c3ccccc3)c3ccccc3)CC2)nc(Nc2ccccc2)n1	-0.6%	-4.7	?	?	3.16µM*
COc1ccc(Cl)cc1C(=O)NNC(=S)NC1CCCCC1	0.7%	-2.0	0.5%	?	0.251µM*
C=C1CCC(C2CC(=O)OC2=O)C(=O)CCC2C1CC2(C)C (centres undefined)	nt	nt	nt	-7.7%	-1.1%
Cc1cccnc1NC(=O)c1ccc(Cl)c(S(=O)(=O)N2CCCC2)c1	-0.6%	0.0	10.1%	-9.6%	-25.3%
Nc1nc(CN2CCN(c3ccccc3F)CC2)nc(Nc2ccccc2)n1	0.3%	-3.8	0.0%	6.7%	?
CCOc1ccc(/C=N/n2cc(-c3ccccc3)[nH]c2=S)cc1	?	1.5	10.2%	?	1.26µM*
C/C(=C(/CCOC(=O)C(C)C)SS/C(CCOC(=O)C(C)C)=C(\C)N(C=O)Cc1cnc(C)nc1N)N(C=O)Cc1cnc(C)nc1N	nt	nt	nt	-3.4%	9.9%
COc1ccc(F)cc1CN1CCN(c2cc(C)nc3c4c(C)cc(C)nc4nn23)CC1	-0.2%	-11.1	?	?	20µM*
COc1ccc(Cn2c(SCc3ccccc3C)nc3cc(OC)c(OC)cc3c2=N)cc1	0.1%	-0.5	?	22.4µM*	?
N=c1ccn(Cc2cccc(F)c2)cc1	-0.8%	-26.9	2.5%	10µM*	?
O=C(NCC1CCCO1)C1CCN(S(=O)(=O)c2cc(Cl)ccc2Cl)CC1 (centres undefined)	0.3%	5.7	-27.4%	4.6%	27.4%
COc1ccc(NS(=O)(=O)c2cc(NC(=O)c3ccc(Cl)cc3)ccc2N2CCOCC2)cc1	-0.1%	0.9	9.2µM*	nt	nt
SMILES	B2AR arrestin	TSHR antagonist	ELG1 DNA repair	VP16 counter	RORg inh
CC(N)=NCCCC[C@@H](N)C(=O)O	nt	-17.6	nt	nt	nt
Cc1c(C(=O)Nc2nonc2-c2ccc(F)cc2)oc2ccc(F)cc12	-0.2%	?	?	?	8.91µM*
O=C(CCl)Nc1ccc(N=Nc2ccccc2)cc1	0.8%	-11.9	?	?	?
COc1ccc(CNC(=O)CNC(C)c2ccc(F)cc2)cc1 (centres undefined)	-0.4%	6.9	-13.3%	-11.1%	-8.7%
Cc1cccc(/C=N/NC(=O)c2cccc([N+](=O)[O-])c2)n1	0.1%	12.5	?	1.7%	-14.5%
O=C1CC(c2ccc3c(c2)OCCO3)Oc2ccccc21 (centres undefined)	-0.4%	2.2	?	-5.8%	-12.2%
CSC(N)=NCCC[C@H](N)C(=O)O	nt	-16.8	nt	nt	nt
COc1ccc(-n2c(=S)[nH]c3cc(C(=O)NCc4ccc(F)cc4)ccc3c2=O)c(OC)c1	-0.3%	-0.3	-8.5%	?	?
Oc1ccc(N=Nc2n[nH]c(-c3ccccc3)n2)cc1	0.3%	-4.9	?	-27.2%	?
COc1cc(C(=O)OC(C)C(=O)NC(=O)NC2CCCCC2)ccc1OC(F)F (centres undefined)	0.0%	-3.9	-1.6%	nt	nt
c1ccc(CCNc2nc(-c3ccncc3)nc3ccccc23)cc1	0.0%	3.5	14.6µM*	-11.1%	?
CCCS/C(N)=N/N=C/c1ccccc1O	3.3%	8.2	?	1.41µM*	0.631µM*
CC(C)C[C@@H](CC(=O)N[C@@H](CCC(=O)O)CC(=O)O)NC(=O)[C@@H]1CCCC[C@H]1NC(=O)C[C@H](CCCN)NC(=O)C[C@H](Cc1ccccc1)NC(=O)[C@@H]1CCCC[C@H]1N	nt	nt	nt	-2.1%	-22.6%
COc1ccc(CC(=O)OCC(=O)NCc2ccccc2Cl)cc1OC	0.3%	2.2	-0.9%	-1.2%	1.1%
Cc1ccc(NC(=O)C2CCCN2C(=O)OCc2ccccc2)c(O)c1 (centres undefined)	0.0%	-10.1	-1.0%	20.9%	19.9%
COc1ccccc1Nc1nc(-c2ccc3c(c2)NC(=O)CO3)cs1	0.1%	7.0	?	-20.0%	25.2%
COc1cccc2sc3cc(NCc4ccc(C)o4)ccc3c(=O)c12	2.2%	3.2	?	nt	nt
Cc1ccc(-c2csc(NC(=O)c3ccc4c(=O)n5c(nc4c3)CCCCC5)n2)cc1	-1.5%	-46.2	2.91µM*	-9.0%	?
O=C(NCCOc1ccc(Cl)cc1)c1cccc(S(=O)(=O)N2CCCC2)c1	0.1%	2.4	8.91µM*	nt	nt
O=C(N/N=C/c1ccncc1)c1ccccc1OCc1ccc(Br)cc1	-0.9%	-7.3	7.31µM*	3.2%	-13.5%
O=C(NNC(=O)c1sc2ccccc2c1Cl)Nc1ccc(Cl)cc1	-0.7%	17.4	9.7%	10.9%	-17.2%
O=C(N/N=C/c1ccc[nH]1)c1ccccc1OCc1ccccc1Cl	-0.1%	17.3	?	?	10µM*
COc1ccc(NC(=O)N(C)C[C@H]2Oc3ccc(NC(=O)Cc4ccccc4)cc3CC(=O)N([C@H](C)CO)C[C@H]2C)cc1	0.4%	-8.1	22.9%	nt	nt
O=C(Nc1cccnc1Cl)c1ccc(Cl)cc1	-0.3%	-3.1	?	16.7%	6.8%
COc1cc(C(C[N+](=O)[O-])c2c(C)[nH]c3ccccc23)ccc1O (centres undefined)	-0.5%	21.3	2.9%	25.0%	0.6%
COc1ccc(Cl)cc1NC(=S)NN1CCOCC1	0.1%	10.9	-0.4%	?	5.01µM*
Fc1ccc2nc3n(c2c1F)CCCCCC3	0.0%	-5.5	?	-21.2%	11.2µM*
CCOC(=O)CCCCC(=O)c1[nH]c(=O)[nH]c1CSc1nc(C)cc(C)n1	0.4%	-3.7	-12.2%	4.6%	-3.6%

Screens: PubChem, National Center for Advancing Translational Sciences (NCATS)
